Test results published in PubChem BioAssay (Tox21).
Records with an inconclusive call do not appear. Active and inactive are the calls of the source. The call rests on the fitted dose curve; in most records, active means well fitted curve in the direction sought with a large enough effect in the repeat runs; inconclusive means weak or mixed curves; inactive means no such curve, though single readings can be large; an effect the other way counts as inactive or inconclusive.

Tests used:
[1] = A CellTox Green Cytotoxicity Assay to monitor cytotoxicity in HEK293 cells - 40 hour (AID 1224871); further: nearly all actives have a fitted effect of over 45% in size
In short: (§1)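 HEK293 cells premixed with CellTox Green dye were seeded at 600 cells/well and left 5 h at 37 C/5% CO2 before pin transfer of 23 nL compound in DMSO. Fluorescence from dye bound to dead-cell DNA was read during 40 h treatment.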

[2] = qHTS RealTime-Glo MT Cell Viability Assay in HEK293 cells - 16 hour (AID 1224872); further: top concentration of the series differs between compounds; nearly all actives have a fitted effect of over 50% in size
In short: (§2)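 Luminescence generated by NanoLuc from substrate produced by living HEK293 cells served as the viability signal. Each value reflects the reading at its stated time point during continuous 40 h compound exposure at 37 C.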

[3] = qHTS RealTime-Glo MT Cell Viability Assay in HepG2 cells - 8 hour (AID 1224873); further: nearly all actives have a fitted effect of over 55% in size
In short: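 HepG2 cells (600/well) mixed with RealTime-Glo MT reagent, settled 5 h at 37 C/5% CO2 before compound addition. Nonlytic NanoLuc luminescence from viable-cell prosubstrate reduction read repeatedly during 40 h treatment at 37 C.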

[4] = qHTS RealTime-Glo MT Cell Viability Assay in HEK293 cells - 40 hour (AID 1224874); conditions: RealTime-Glo luminescence; max response: stronger effect = lower value; further: nearly all actives have a fitted effect of over 50% in size
In short: (§3)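 HEK293 cells mixed with RealTime-Glo reagents (NanoLuc plus cell-permeant prosubstrate) at 600 cells/well, preincubated 5 h at 37 C/5% CO2, then given 23 nL compound in DMSO. Nonlytic luminescence from viable cells was read at 0, 8, 16, 24, 32 and 40 h.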

[5] = A CellTox Green Cytotoxicity Assay to monitor cytotoxicity in HEK293 cells - 24 hour (AID 1224875); further: series mostly up to about 77 µM; nearly all actives have a fitted effect of over 45% in size
In short: as §1

[6] = A CellTox Green Cytotoxicity Assay to monitor cytotoxicity in HepG2 cells - 16 hour (AID 1224876); further: nearly all actives have a fitted effect of over 45% in size
In short: (§4)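 HepG2 cells were seeded together with the CellTox Green dye at 600 cells/well, left 5 h at 37 C/5% CO2, then given compounds in DMSO. Fluorescence from dye bound to dead-cell DNA was read repeatedly over 40 h of treatment at 37 C.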

[7] = qHTS RealTime-Glo MT Cell Viability Assay in HepG2 cells - 32 hour (AID 1224877); further: nearly all actives have a fitted effect of over 55% in size
In short: (§5)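 Tox21 10K library screened in qHTS format on HepG2 cells carrying RealTime-Glo reagents. Compounds were added after a 5 h preincubation, and the luminescent signal from continuous culture was measured repeatedly during 40 h treatment.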

[8] = A CellTox Green Cytotoxicity Assay to monitor cytotoxicity in HepG2 cells - 24 hour (AID 1224878); further: nearly all actives have a fitted effect of over 45% in size
In short: as §4

[9] = A CellTox Green Cytotoxicity Assay to monitor cytotoxicity in HepG2 cells - 40 hour (AID 1224879); further: nearly all actives have a fitted effect of over 40% in size
In short: as §4

[10] = qHTS RealTime-Glo MT Cell Viability Assay in HEK293 cells - 0 hour (AID 1224880)
In short: as §3

[11] = A CellTox Green Cytotoxicity Assay to monitor cytotoxicity in HEK293 cells - 32 hour (AID 1224881); further: nearly all actives have a fitted effect of over 40% in size
In short: as §1

[12] = A CellTox Green Cytotoxicity Assay to monitor cytotoxicity in HepG2 cells - 0 hour (AID 1224882); further: nearly all actives have a fitted effect of over 35% in size
In short: as §4

[13] = A CellTox Green Cytotoxicity Assay to monitor cytotoxicity in HepG2 cells - 32 hour (AID 1224883); further: nearly all actives have a fitted effect of over 50% in size
In short: as §4

[14] = qHTS RealTime-Glo MT Cell Viability Assay in HepG2 cells - 16 hour (AID 1224885); further: nearly all actives have a fitted effect of over 50% in size
In short: as §5

[15] = qHTS RealTime-Glo MT Cell Viability Assay in HEK293 cells - 24 hour (AID 1224886)
In short: as §2

[16] = A CellTox Green Cytotoxicity Assay to monitor cytotoxicity in HEK293 cells - 16 hour (AID 1224888); further: nearly all actives have a fitted effect of over 35% in size
In short: as §1

[17] = qHTS RealTime-Glo MT Cell Viability Assay in HepG2 cells - 0 hour (AID 1224889); further: nearly all actives have a fitted effect of over 50% in size
In short: as §5

[18] = A CellTox Green Cytotoxicity Assay to monitor cytotoxicity in HepG2 cells - 8 hour (AID 1224890); further: nearly all actives have a fitted effect of over 45% in size
In short: as §4

[19] = qHTS RealTime-Glo MT Cell Viability Assay in HEK293 cells - 8 hour (AID 1224887)
In short: as §3

[20] = A CellTox Green Cytotoxicity Assay to monitor cytotoxicity in HEK293 cells - 8 hour (AID 1224884); further: nearly all actives have a fitted effect of over 35% in size
In short: as §1
On the % scale 0 is the no-effect control and ±100 the full control effect.

CCOC(=O)/C=C(C)/C=C/C[C@@H](C)CCCC(C)C
inactive: Potency [1] | Potency [2] | Potency [3] | max response [4] 8.55% | Potency [5] | Potency [6] | Potency [7] | Potency [8] | Potency [9] | outcome [10] | Potency [11] | outcome [12] | Potency [13] | Potency [14] | Potency [15] | Potency [16] | Potency [17] | Potency [18]

OC(Cn1cncn1)(c1ccc(F)cc1)c1ccccc1F (stereo unspecified)
inactive: Potency [1] | Potency [2] | Potency [3] | max response [4] -0.588% | Potency [5] | Potency [6] | Potency [7] | Potency [8] | Potency [9] | outcome [10] | Potency [11] | outcome [12] | Potency [13] | Potency [14] | Potency [15] | Potency [19] | Potency [16] | Potency [17] | Potency [18]

CCOP(=S)(OCC)SCSc1ccc(Cl)cc1
inactive: Potency [1] | Potency [2] | Potency [3] | max response [4] -2.07% | Potency [5] | Potency [6] | Potency [7] | Potency [8] | Potency [9] | outcome [10] | Potency [11] | outcome [12] | Potency [13] | Potency [14] | Potency [15] | Potency [16] | Potency [18]

O=C1CN=C(c2ccccc2)c2cc([N+](=O)[O-])ccc2N1
inactive: Potency [1] | Potency [2] | Potency [3] | max response [4] -17.7% | Potency [5] | Potency [6] | Potency [7] | Potency [8] | Potency [9] | outcome [10] | Potency [11] | outcome [12] | Potency [20] | Potency [14] | Potency [15] | Potency [19] | Potency [16] | Potency [17] | Potency [18]

CCOC(=O)N(C)C(=O)CSP(=S)(OCC)OCC
inactive: Potency [1] | Potency [2] | Potency [3] | max response [4] -10% | Potency [5] | Potency [6] | Potency [7] | Potency [8] | Potency [9] | outcome [10] | Potency [11] | outcome [12] | Potency [13] | Potency [14] | Potency [15] | Potency [19] | Potency [16] | Potency [18]

Cc1coc2c1CCC(C)C2 (stereo unspecified)
inactive: Potency [1] | Potency [2] | Potency [3] | max response [4] 15.4% | Potency [5] | Potency [6] | Potency [7] | Potency [8] | Potency [9] | outcome [10] | Potency [11] | outcome [12] | Potency [13] | Potency [14] | Potency [15] | Potency [19] | Potency [16] | Potency [17] | Potency [18]

CCCCCCBr
inactive: Potency [1] | Potency [2] | Potency [3] | max response [4] 13.7% | Potency [5] | Potency [6] | Potency [7] | Potency [8] | Potency [9] | outcome [10] | Potency [11] | outcome [12] | Potency [13] | Potency [20] | Potency [15] | Potency [19] | Potency [16] | Potency [18]

Cc1cc(C)c(C(=O)P(=O)(C(=O)c2c(C)cc(C)cc2C)c2ccccc2)c(C)c1
inactive: Potency [1] | Potency [2] | Potency [3] | max response [4] -8.76% | Potency [5] | Potency [6] | Potency [7] | Potency [8] | Potency [9] | outcome [10] | Potency [11] | outcome [12] | Potency [20] | Potency [14] | Potency [15] | Potency [19] | Potency [16] | Potency [17] | Potency [18]

O=[N+]([O-])c1ccc(CBr)cc1
inactive: Potency [1] | Potency [2] | Potency [3] | max response [4] 12.7% | Potency [5] | Potency [6] | Potency [7] | Potency [8] | Potency [9] | outcome [10] | Potency [11] | outcome [12] | Potency [13] | Potency [14] | Potency [15] | Potency [19] | Potency [16] | Potency [17] | Potency [18]

NC(=O)c1cc([N+](=O)[O-])cc([N+](=O)[O-])c1
inactive: Potency [1] | Potency [2] | Potency [3] | max response [4] 4.2% | Potency [5] | Potency [6] | Potency [7] | Potency [8] | Potency [9] | outcome [10] | Potency [11] | outcome [12] | Potency [20] | Potency [14] | Potency [15] | Potency [19] | Potency [16] | Potency [17] | Potency [18]

O=C(O)c1cccc(Cl)c1
inactive: Potency [1] | Potency [2] | Potency [3] | max response [4] 4.06% | Potency [5] | Potency [6] | Potency [7] | Potency [8] | Potency [9] | outcome [10] | Potency [11] | outcome [12] | Potency [13] | Potency [20] | Potency [15] | Potency [16] | Potency [18]

CCOC(=O)CP(=O)(OCC)OCC
inactive: Potency [1] | Potency [2] | Potency [3] | max response [4] 0.417% | Potency [5] | Potency [6] | Potency [7] | Potency [8] | Potency [9] | outcome [10] | Potency [11] | outcome [12] | Potency [20] | Potency [14] | Potency [15] | Potency [19] | Potency [16] | Potency [17] | Potency [18]

C=C(C)[C@@H]1CC=C(C=O)CC1
inactive: Potency [1] | Potency [2] | Potency [3] | max response [4] -6.37% | Potency [5] | Potency [6] | Potency [7] | Potency [8] | Potency [9] | outcome [10] | Potency [11] | outcome [12] | Potency [13] | Potency [14] | Potency [15] | Potency [16] | Potency [18]

O=NN1CCCCC1
inactive: Potency [1] | Potency [2] | Potency [3] | max response [4] 1.37% | Potency [5] | Potency [6] | Potency [7] | Potency [8] | Potency [9] | outcome [10] | Potency [11] | outcome [12] | Potency [20] | Potency [14] | Potency [15] | Potency [19] | Potency [16] | Potency [17] | Potency [18]

CC(C)(C)NCC(O)c1cc(Cl)c(N)c(Cl)c1 (stereo unspecified)
inactive: Potency [1] | Potency [2] | Potency [3] | max response [4] 2.03% | Potency [5] | Potency [6] | Potency [7] | Potency [8] | Potency [9] | outcome [10] | Potency [11] | outcome [12] | Potency [13] | Potency [14] | Potency [15] | Potency [19] | Potency [16] | Potency [17] | Potency [18]
